Compounds with a hit are over-represented: about 1.4% of the library has one in this group of screens.
Mtb MbtI inh = blocks the Mycobacterium tuberculosis siderophore enzyme MbtI; actives 0.89% (n = 100,000); P9WFX0; inhibition, % (no concentration beside the values); purified MbtI enzyme, fluorescence intensity read-out; in the data active = inhibition mostly above about 56%, no sharp cut-off; inactive = mostly below about 77%
Target sequence (P9WFX0 whole entry, looked up): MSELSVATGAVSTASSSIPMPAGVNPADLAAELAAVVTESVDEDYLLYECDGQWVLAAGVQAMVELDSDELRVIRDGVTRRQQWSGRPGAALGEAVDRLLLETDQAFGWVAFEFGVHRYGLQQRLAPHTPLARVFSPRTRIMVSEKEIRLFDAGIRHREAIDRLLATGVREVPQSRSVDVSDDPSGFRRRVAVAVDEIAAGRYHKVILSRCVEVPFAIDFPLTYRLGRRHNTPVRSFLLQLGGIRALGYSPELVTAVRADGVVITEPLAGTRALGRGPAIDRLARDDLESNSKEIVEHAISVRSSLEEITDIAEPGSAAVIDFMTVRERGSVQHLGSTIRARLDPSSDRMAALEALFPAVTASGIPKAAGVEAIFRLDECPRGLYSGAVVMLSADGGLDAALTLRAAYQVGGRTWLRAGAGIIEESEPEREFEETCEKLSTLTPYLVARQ
PV pol inh = poliovirus RNA polymerase inhibition | % elongation, % (compound at 16.7 µg/mL) | actives 0.66% (n = 150,000) | P03300 | poliovirus polymerase elongation, fluorescence polarization; stronger effect = lower value; in the data active = % elongation below about 90%
Mtb MenB inh = Mtb MenB enzyme inhibition; inhibition, % (no concentration beside the values); MenB enzyme assay, absorbance read-out; actives 0.43% (n = 100,000); P9WNP5; AID 540299; in the data active = inhibition above about 21%, passing the limit was not always enough
Starred values were filed as active, the others as inactive.

Results for O=C1C=CC(=O)N1c1ccccc1F ?
Mtb MbtI inh: 100*; PV pol inh: 104; Mtb MenB inh: -20

How did Cc1[nH]n(-c2ccc(Br)cc2)c(=O)c1C1=c2ccccc2=NC1=O do in these assays?
Mtb MbtI inh: 64*; PV pol inh: 101; Mtb MenB inh: 3

How did O=C(O)c1ccccc1C(=O)c1ccc(-c2ccccc2)cc1 do in these assays?
Mtb MbtI inh: 17; PV pol inh: 103; Mtb MenB inh: 9

What do the screens show for `CCN1C(=O)C2CC(C)=C(C)CC2C1=O` (configuration not stated)?
Mtb MbtI inh: -3; PV pol inh: 97; Mtb MenB inh: -9

Results for COc1cccc(C=Nc2cccc(C(=O)O)c2C)c1O ?
Mtb MbtI inh: -38; PV pol inh: 100; Mtb MenB inh: -18

How did COc1cc(C(=O)Nc2cc3c(cc2C)n(C)c(=O)c(=O)n3C)cc(OC)c1OC do in these assays?
PV pol inh: 106

Results for O=C(Nc1cccc(Cl)c1)c1c(NC(=O)C(F)(F)F)sc2c1CCCC2 ?
PV pol inh: 79*

How did COc1ccc(NC(=O)c2c(NC(=O)COc3ccccc3)sc3c2CCCCC3)cc1 do in these assays?
PV pol inh: 105

Results for CC1=NN(c2ccccc2)C(=S)/C1=C\N1CCCCC1 ?
Mtb MbtI inh: 98*; PV pol inh: 104; Mtb MenB inh: -40

Results for O=c1[nH]c(SCc2ccccc2)nc2c1CCCC2 ?
PV pol inh: 111

Results for Cc1cc(C)c(Cn2c(SCc3cccc(F)c3)nc3ccncc32)c(C)c1 ?
Mtb MbtI inh: 8; PV pol inh: 105; Mtb MenB inh: -34

Results for CC(C)(C)NC(=S)NCC1CC1 ?
Mtb MbtI inh: -5; PV pol inh: 105; Mtb MenB inh: -19

How did CC1=NN(c2ccccc2)C(=O)C1=C1SCCS1 do in these assays?
Mtb MbtI inh: 11; PV pol inh: 102; Mtb MenB inh: 9

What do the screens show for `O=C(O)C1CC(=O)N(c2ccccc2)C1` (configuration not stated)?
Mtb MbtI inh: -12

What do the screens show for `CCNC(=O)CSc1ccc2ccccc2c1`?
Mtb MbtI inh: 0; PV pol inh: 102; Mtb MenB inh: -12

What do the screens show for `CN1CCN(NC(=O)CSc2ccc(Cl)cc2Cl)CC1`?
Mtb MbtI inh: 2; PV pol inh: 99; Mtb MenB inh: -4

What do the screens show for `Cc1cc(C)c(NC(=O)c2cc(S(=O)(=O)N3CCC4(CC3)OCCO4)ccc2F)c(C)c1`?
PV pol inh: 107

Results for CCOC(=O)c1ccc(NC(=O)CCc2c(C)nc3c(-c4ccc(F)cc4)c(C)nn3c2C)cc1 ?
PV pol inh: 104

What do the screens show for `CCC(CO)NC(=S)Nc1ccccc1C` (configuration not stated)?
PV pol inh: 108; Mtb MenB inh: -8

What do the screens show for `O=C(CCn1c(=O)oc2ccccc21)Sc1ccc(Cl)cc1Cl`?
Mtb MbtI inh: 70*; PV pol inh: 87*; Mtb MenB inh: 2

How did O=C(CSc1cccc[n+]1[O-])c1ccco1 do in these assays?
Mtb MbtI inh: 0; PV pol inh: 104; Mtb MenB inh: -15

How did c1ccc(-c2cc3ccsc3o2)cc1 do in these assays?
Mtb MbtI inh: 15; PV pol inh: 102; Mtb MenB inh: -4

What do the screens show for `CCCCNc1nc2ccccc2n1CC(=O)N1CCc2ccccc21`?
Mtb MbtI inh: -15; PV pol inh: 103; Mtb MenB inh: -25

What do the screens show for `CC1CS/C(=C(/C(=O)O)C(=O)/C=C/c2cccc(O)c2)S1` (configuration not stated)?
PV pol inh: 103; Mtb MenB inh: -90

How did CCCCC(CC)C(=O)Nc1nnc(C(C)C)s1 (configuration not stated) do in these assays?
Mtb MbtI inh: 70*; PV pol inh: 99; Mtb MenB inh: 1

What do the screens show for `COC(=O)c1ccc(CCl)o1`?
Mtb MbtI inh: -4; PV pol inh: 101

Results for CCOc1ccccc1NC(=O)c1cc(=O)[nH]c2ccccc12 ?
Mtb MbtI inh: -8; PV pol inh: 101; Mtb MenB inh: -42

What do the screens show for `CC(O)c1nc2ccccc2s1` (configuration not stated)?
Mtb MbtI inh: 9; PV pol inh: 100; Mtb MenB inh: -23

How did Cc1sc(NC(=O)C(C)Oc2ccc(Cl)cc2Cl)c(C(N)=O)c1C (configuration not stated) do in these assays?
PV pol inh: 75*; Mtb MenB inh: -23

How did Cc1cc(C)cc(NC(=O)/C=C\C(=O)O)c1 do in these assays?
Mtb MbtI inh: -2; PV pol inh: 99; Mtb MenB inh: 9

Results for N#CSC(C#N)Cc1ccccc1 (configuration not stated) ?
Mtb MbtI inh: 83*; PV pol inh: 98; Mtb MenB inh: 19

What do the screens show for `CCCn1c(=O)c2ccccc2n2c(=S)[nH]nc12`?
Mtb MbtI inh: 75*; PV pol inh: 101; Mtb MenB inh: -30

What do the screens show for `COc1cccc(OC)c1C(=O)Nc1nnc(CC(C)(C)C)s1`?
PV pol inh: 71*; Mtb MenB inh: -19

What do the screens show for `CCCc1ccc(OCC(=O)Nc2scc(-c3cccs3)c2C(=O)OC)cc1`?
PV pol inh: 74*

Results for C=CCC1Cc2ccccc2C(C)N1 (configuration not stated) ?
Mtb MbtI inh: 4

How did CC(C)CN(CC(C)C)C(=O)C1CCCCC1C(=O)O (configuration not stated) do in these assays?
Mtb MbtI inh: 7; PV pol inh: 102; Mtb MenB inh: 30*

Results for CS(=O)(=O)NCCc1ccccc1 ?
Mtb MbtI inh: -1; PV pol inh: 101; Mtb MenB inh: -20

How did Cc1cc(NC(=O)/C=C/c2ccc(F)cc2)no1 do in these assays?
Mtb MbtI inh: 4; PV pol inh: 105; Mtb MenB inh: -20

Results for CC(C)NC(=O)N1[C@H](c2cccs2)[C@@H](C)C(=O)[C@@H](C)[C@@H]1c1cccs1 ?
PV pol inh: 110

Results for NNC(=O)Cc1ccccc1 ?
Mtb MbtI inh: -5; PV pol inh: 103; Mtb MenB inh: -11

Results for CCOC(=O)CSc1n[nH]c(=S)s1 ?
Mtb MbtI inh: 90*; PV pol inh: 101; Mtb MenB inh: -21

How did O=C(COC(=O)c1ccccc1O)NCc1ccccc1 do in these assays?
Mtb MbtI inh: -17; PV pol inh: 104; Mtb MenB inh: -10

How did CCN(Cc1ccccc1)C(c1ccccn1)c1nnnn1C1CCCCC1 (configuration not stated) do in these assays?
Mtb MbtI inh: 5; PV pol inh: 102; Mtb MenB inh: 34*

Results for C=COC(=O)CSc1nc(C)cc(C)c1C#N ?
PV pol inh: 86*; Mtb MenB inh: 3

What do the screens show for `COC(=O)c1ccc(-c2c3c(nc4nc(N)[nH]c(=O)c24)-c2ccccc2C3=O)cc1`?
Mtb MbtI inh: 0; PV pol inh: 82; Mtb MenB inh: -39
